Measurements taken from PubChem BioAssay (EPA / NIEHS).
Several values for one entry are separate records, joined by “and”; a condition that tells them apart may be missing. Equal values may be shown once. Where a structure was tested more than once in an assay, its records may differ in their call. Activity calls are given as the source filed them. Rule for the calls: active = hit-call score of the fitted dose curve at least 0.9, where 1 is the maximum; inactive = score below 0.9.

read-out: Matrix Metallopeptidase 1 (MMP1), MMP1 (gene 4312); experiment: BSK_BE3C_MMP1: BioMAP Diversity Plus: BE3C Assay for Matrix Metallopeptidase 1 (MMP1) Biomarker Activity (AID 2283024); conditions: primary human bronchial epithelial cells; actives raise or lower the signal
Procedure, shortened: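 Human primary bronchial epithelial cells (BE3C system) dosed for 24 h; MMP-1 quantified by ELISA. Bidirectional fit against DMSO; cytotoxicity tracked in parallel cultures by SRB total-protein staining.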

| Compound | outcome | AC50 |
| --- | --- | --- |
| CC(C)(C)C(=O)CC(=O)C(F)(F)C(F)(F)C(F)(F)F | inactive |  |
| FC(F)(F)C(F)(F)C(F)(F)C(F)(F)C(F)(F)C(F)(F)CC1CO1 (configuration not stated) | inactive |  |
| O=C(O)C(F)(F)C(F)(F)C(F)(F)C(F)(F)C(F)(F)C(F)(F)C(F)(F)C(F)(F)C(F)(F)C(F)F | inactive |  |
| O=C(O)C(F)(OC(F)(F)C(F)(OC(F)(F)C(F)(OC(F)(F)C(F)(F)C(F)(F)F)C(F)(F)F)C(F)(F)F)C(F)(F)F (configuration not stated) | inactive |  |
| FC(F)(F)C(F)(F)C(F)(F)C(F)(F)C(F)(F)CCI |  | 30 µM (active) and 19.5 µM (active) |

read-out: not listed separately; experiment: BSK_3C_Vis: BioMAP Diversity Plus: 3C Assay for Morphology Visualization (AID 2283025); conditions: primary human endothelial cells (HUVEC);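 note: fitted both ways so gain or loss versus DMSO counts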;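 for AC50: light microscopy image of cell morphology used as background control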
Procedure, shortened: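 Human umbilical vein endothelial cell morphology was inspected by light microscopy 24 h after chemical dosing; scored bidirectionally relative to DMSO.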

| Compound | outcome | AC50 |
| --- | --- | --- |
| Oc1ccc(Nc2ccccc2)cc1 | inactive |  |
| CC(=O)Nc1ccc(N=Nc2cc(C)ccc2O)cc1 |  | 39.6 µM (active) |
| CCCCCCCOC(=O)c1ccccc1C(=O)OCCCCCCC | inactive |  |
| CCCCCCCCCCCCCCCC[N+](C)(C)Cc1ccccc1 |  | 2.96 µM (active) |

read-out: Pselectin, SELP (gene 6403); experiment: BSK_4H_Pselectin: BioMAP Diversity Plus: 4H Assay for Pselectin Biomarker Activity (AID 2283026); conditions: primary human endothelial cells (HUVEC); actives raise or lower the signal
Procedure, shortened: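 Primary human umbilical vein endothelial cells were treated 24 h, and cell-surface P-selectin was then quantified by ELISA. Bidirectional fit versus DMSO; cytotoxicity checked in parallel cultures by SRB total-protein staining.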

| Compound | outcome | AC50 |
| --- | --- | --- |
| OCC(F)(F)C(F)(F)C(F)(F)C(F)F | inactive |  |
| Oc1ccc(Nc2ccccc2)cc1 | inactive |  |
| O=C(O)C(F)(F)C(F)(F)OC(F)(F)F | inactive |  |
| CCCCCCOC(=O)c1ccccc1O |  | 40.7 µM (active) and 41.9 µM (active) |
| O=S(=O)(O)C(F)(F)C(F)(F)C(F)(F)C(F)(F)C(F)(F)C(F)(F)C(F)(F)F | inactive |  |
| O=C(O)C(F)(F)C(F)(F)C(F)(F)C(F)(F)F | inactive |  |
| O=C(O)C(F)(F)C(F)(F)C(F)(F)F | inactive |  |
| C=CC(F)(F)C(F)(F)C(F)(F)C(F)(F)C(F)(F)C(F)(F)C(F)(F)C(F)(F)C=C | inactive |  |
| CC(=O)Nc1ccc(N=Nc2cc(C)ccc2O)cc1 |  | 15.2 µM (active) |
| N=C(N)C(F)(F)C(F)(F)C(F)(F)C(F)(F)C(F)(F)C(F)(F)C(F)(F)F | inactive |  |
| O=C(O)C(F)(F)C(F)(F)C(F)(F)C(F)(F)C(F)(F)C(F)(F)C(F)(F)C(F)(F)Cl | inactive |  |
| O=P(O)(O)OCCC(F)(F)C(F)(F)C(F)(F)C(F)(F)C(F)(F)C(F)(F)F | inactive |  |
| CCCCCCCOC(=O)c1ccccc1C(=O)OCCCCCCC | inactive |  |
| CCCCCCCCCCCCCCCC[N+](C)(C)Cc1ccccc1 |  | 4.62 µM (active) |
| FC(F)(F)C(F)(F)C(F)(F)CI | inactive |  |
| O=C(O)C(F)(F)C(F)(F)C(F)(F)C(F)(F)C(F)(F)C(F)(F)C(F)(F)C(F)(F)C(F)(F)C(F)(F)C(F)(F)C(F)(F)C(F)(F)F | inactive |  |
| O=C(O)C(F)(F)C(F)(F)C(F)(F)C(F)(F)C(F)(F)C(F)(F)C(F)(F)C(F)(F)C(F)(F)C(F)(F)C(F)(F)C(F)(F)F | inactive |  |
| CC(C)(C)C(=O)CC(=O)C(F)(F)C(F)(F)C(F)(F)F | inactive | 5.95 µM (active) |
| FC(F)(F)C(F)(F)C(F)(F)C(F)(F)C(F)(F)C(F)(F)CC1CO1 (configuration not stated) | inactive |  |
| O=C(O)C(F)(F)C(F)(F)C(F)(F)C(F)(F)C(F)(F)C(F)(F)C(F)(F)C(F)(F)C(F)(F)C(F)F | inactive |  |
| O=C(O)C(F)(OC(F)(F)C(F)(OC(F)(F)C(F)(OC(F)(F)C(F)(F)C(F)(F)F)C(F)(F)F)C(F)(F)F)C(F)(F)F (configuration not stated) | inactive |  |
| FC(F)(F)C(F)(F)C(F)(F)C(F)(F)C(F)(F)CCI | inactive |  |
